The values below come from ChEMBL document CHEMBL4513149, “CO-ADD screening of MMV (CH) - MMV compounds” (2021).

Results with a measured potency or affinity are listed apart.

In general, Inhibition refers to the percentage by which the read-out fell short of the control. Read a low Inhibition as a response near the control.

For the experiment, the system named is Candida albicans. Particulars: 20 µM.
Compound `CC(C)(C)n1nc(Cc2cccc3ccccc23)c2c(N)ncnc21` gave an Inhibition of 3.16%.
In the case of `CC(=O)Nc1ccc(NC(=O)c2cc(-c3cc(Cl)ccc3O)n[nH]2)cc1`, the Inhibition is 54.8%.
In the case of `CC(C)C(NC(=O)Cc1cccc2ccccc12)C(=O)Nc1cccc(C#N)c1` (stereo not drawn), the Inhibition is 6.6%.
The same measure for `O=C(Nc1ccnc(-c2cccnc2)n1)c1cc(C(F)(F)F)cc(C(F)(F)F)c1`: 1.91%; for `O=C(NCc1ccco1)N1CCN(Cc2ccc(Cl)s2)CC1`: 2.08%; for `OCc1ccc(-c2cncc(Nc3cccc(Cl)c3)c2)cc1`: 4.13%.
Compound `CCS(=O)(=O)N(Cc1ccco1)Cc1cc2ccc(C)cc2nc1O` registered an Inhibition of 3.52%.
Compound `CCCS(=O)(=O)N1CCC(CO)(Cc2ccccc2C(F)(F)F)CC1` gave an Inhibition of 3.76%.
As for `CNC(=O)c1cc(S(=O)(=O)N2CCN(c3ccccn3)CC2)cs1`, the Inhibition worked out at 2.91%.
As to `Nc1ncc(-c2cn[nH]c2)cc1-c1nc2cc(Cl)cnc2[nH]1`, the Inhibition was determined as 4.36%.
`CC1=NN(c2nc3ccccc3s2)C(=O)C1Cc1cccc2ccccc12` (stereo not drawn) yielded an Inhibition of 19.6%.
`O=C(NC1CCCCC1)N1CCN(Cc2ccc3c(c2)OCO3)CC1` registered an Inhibition of 0.64%.
Regarding `O=C(N[C@H](Cc1ccccc1)C(=O)Nc1ccccc1N1CCOCC1)c1cccs1`, the Inhibition stood at 3.1%.
As for `O=C(NC1CC1)c1ccc(N2CCOc3ccc(Cl)cc32)s1`, the Inhibition was determined as 6.64%.
Under `CC1CCCCN1C(=O)NCCc1coc(-c2ccc(F)cc2)n1` (stereo not drawn) stands 3.66%; under `CCCCc1ccc(NC(=O)Nc2ccc(O[C@H]3CCCC[C@@H]3N(C)c3ccccc3)c(F)c2)cc1`, 1.16%.
In turn, `COc1cccc(OC)c1C(=O)Nc1ccc(Cl)c(-c2nc3ccccc3s2)c1` came in with an Inhibition of 4.58%.
For the compound `CC(C)(C)c1cc(C(=O)Nc2cccnc2)cc(C(=O)Nc2cccnc2)c1`, the Inhibition stood at 3.35%.
